# Screening data deposited in PubChem BioAssay by NMMLSC.
# The list is not random: actives were taken first. Their share in the collection is about 0.89%.
# CIT2 TOR yeast: modulators of TOR pathway CIT2-GFP in S. cerevisiae | actives 0.065% (n = 320,000) | S. cerevisiae CIT2-GFP strain, flow cytometry, 3 h; 100 means same as DMSO wells | GFP response vs DMSO, % at 10 µM;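 active = GFP response relative to DMSO above a set limit, near the screen mean plus 3 SD, cut at about 150% in these data; inconclusive = Fewer than 70 cells measured for a yeast strain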;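 note: ratio of well median GFP fluorescence to mean of DMSO wells on the plate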
# LAP4 TOR yeast: alters LAP4-GFP fluorescence in TOR pathway yeast screen. GFP response vs DMSO, % at 10 µM. S. cerevisiae LAP4-GFP multiplex, flow cytometry GFP, 3 h; median GFP as percent of DMSO wells. actives 0.34% (n = 320,000). AID 2023;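 active = GFP response vs DMSO above a set limit, about the screen mean plus 3 SD, cut at about 150% in these data; inconclusive = under 70 cell events counted for the yeast strain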
# RPL19A-GFP yeast: yeast TOR pathway RPL19A-GFP modulation; S. cerevisiae RPL19A-GFP strain, flow cytometry, 3 h; active compounds read low; percent response vs DMSO, % at 10 µM; AID 2025; actives 0.3% (n = 330,000);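 active = percent response vs DMSO below 50%; inconclusive = fewer than 70 events counted for the yeast strain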;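 note: median channel GFP fluorescence of the barcoded RPL19A-GFP strain; ratio of sample median GFP to plate DMSO average so 100% = DMSO; lower means less RPL19A-GFP as with rapamycin TOR inhibition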
# MEP2 TOR yeast: modulators of TOR pathway MEP2-GFP in S. cerevisiae; GFP response vs DMSO, % at 10 µM; actives 0.51% (n = 330,000); AID 2016; S. cerevisiae MEP2-GFP strain, flow cytometry GFP, 3 h; 100% = DMSO control level;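 active = GFP response versus DMSO above a set limit, roughly screen mean plus 3 SD, cut at about 180% in these data; inconclusive = fewer than 70 cells counted for a yeast strain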;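 note: median GFP fluorescence of the barcode-gated MEP2-GFP cells per well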
# AGP1 TOR yeast: yeast TOR pathway AGP1-GFP modulation | S. cerevisiae AGP1-GFP multiplex flow cytometry, 3 h; GFP as percent of DMSO wells | GFP response vs DMSO, % at 10 µM | actives 0.02% (n = 320,000) | AID 2066;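 active = GFP response relative to DMSO above a set limit, near screen average plus 3 SD, cut at about 150% in these data; inconclusive = fewer than 70 cells counted for the yeast strain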;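 note: median GFP channel fluorescence of the gated AGP1 strain per well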
# * hit, by the source's call; ? = inconclusive; · = no result shown; + = active, no number; [ ] = remark or other dose.
SMILES,CIT2 TOR yeast,LAP4 TOR yeast,RPL19A-GFP yeast,MEP2 TOR yeast,AGP1 TOR yeast
CCOc1ccc2noc3c2c1C(=O)c1ccccc1-3,121,247*,92,163,103
CCn1c(CSc2nnc3ccccn23)nc2cc(C(=O)O)ccc21,84,94,101,92,93
NC(=O)CC(NC(=O)Cc1ccc(Cl)cc1)c1ccc(N2CCC(Cc3ccccc3)CC2)c([N+](=O)[O-])c1 (stereo unspecified),84,104,101,96,86
O=c1oc2ccccc2c2c1C(c1ccc(Cl)cc1)Nc1ccc3ccccc3c1-2 (stereo unspecified),?,91,39*[may fluoresce violet],159,71
COCc1cc(=O)[nH]c(SCCS(=O)(=O)c2ccc(Cl)cc2Cl)n1,71,183*,81,93,93
CCN(CC)S(=O)(=O)c1ccc(O)c(C(=O)OCC(=O)NC2CCCC2)c1,111,138,84,185*,116
CC(=O)N1c2ccc(S(=O)(=O)N3CCC(C(=O)N4CCN(c5cccc(C(F)(F)F)c5)CC4)CC3)cc2CC1C (stereo unspecified),103,95,99,102,100
Cc1cc(-c2cc(C(=O)NC3CCCC3)on2)nc(NCC2CC2)n1,98,125,97,93,82
O=C(NCCc1ccccc1)C(c1ccccc1F)N(C(=O)c1csnn1)C1CC1 (stereo unspecified),?,62,38*[may fluoresce violet],217*[may fluoresce violet],?
CN(C)C(=O)c1ccc(NC(=O)COC(=O)C2(c3ccccc3)CCCC2)cc1,92,96,101,101,99
Cc1cc(C)n2nc(CNS(=O)(=O)c3ccc(CC(C)C)cc3)nc2n1,98,117,104,96,96
Oc1c(C(Nc2cccc(C(F)(F)F)c2)c2cccnc2)ccc2cccnc12 (stereo unspecified),102,96,106,101,102
CN(C)/C=C/C(=O)/C=C/c1cn(-c2ncc(C(F)(F)F)cc2Cl)c2ccccc12,?,82,41*[may fluoresce violet],232*[may fluoresce violet],?
CCOC(=O)C1CCN(Cc2cccc(OCc3ccccc3)c2)CC1,111,96,102,108,98
COc1ccc(C(=O)Nc2c(O)ccc3ccccc23)cc1,101,97,95,92,95
C[C@H](NC(=O)Nc1cccc(C(F)(F)F)c1)C(=O)O,?,91,77,346*[may fluoresce violet],21
C[C@]12CC[C@H]3C(=CCc4cc(O)ccc43)[C@@H]1CCC2=O,78,157*,103,105,88
CCCc1nnc(SCC(=O)N2CCCCC2)n1CC1CCCO1 (stereo unspecified),?,96,65,200*[may fluoresce violet],31
CS/C(=N\S(=O)(=O)c1ccccc1)c1ccccc1,92,99,99,92,102
CCS(=O)(=O)N1CCN(S(=O)(=O)c2ccc3c(c2)OCCO3)CC1,?,114,40*[may fluoresce violet],?,?
COc1cc(OC)c(/C=C2\C(=O)Nc3ccccc32)c(OC)c1,68,141,100,102,78
CCOC(=O)C(=O)NN=C(c1ccccc1)c1ccccc1,89,107,101,93,104
Cc1cccc(CSCc2ccc(C(=O)NCC3CCCO3)o2)c1 (stereo unspecified),102,97,104,106,99
COc1cc(OC)c(C(=O)OCC(=O)Nc2nnc(-c3ccccc3)o2)cc1OC,93,107,95,89,94
COc1ccccc1NC(=O)COC(=O)c1ccc([N+](=O)[O-])s1,?,53,21*[may fluoresce violet],105,10
O=C(CNC(=O)c1ccco1)Nc1ccc(Cl)cc1,107,118,122,121,110
CCNC(=S)/N=C(\N)Nc1nc(C)c2cc(C)ccc2n1,?,137,46*[may fluoresce violet],87,22
O=C(NC(c1cccnc1)C(F)(F)F)c1cc(COc2ccc3c(c2)CCCC3)on1 (stereo unspecified),100,109,104,112,101
COc1cccc(Nc2nc(N)c([N+](=O)[O-])c(N3CCOCC3)n2)c1,?,71,53,214*[may fluoresce violet],17
CN1CCN(CC(=O)N2CCn3c4c(c5cc(C6CCCCC6)ccc53)CCCC42)CC1 (stereo unspecified),89,169*,91,104,99
